# Compounds without any hit were thinned out: in the full panel of roughly 79,000, 15% have a hit. Values without a mark were called inactive. Calls of active or inactive are those of the source. Rule as the data show it: active = growth inhibition above about 70%; inactive = the rest.
# Experiments:
# [1] = NCI Yeast Anticancer Drug Screen. Data for the rad52 strain (AID 147);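 also: 0% = growth of vehicle-treated control cultures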; conditions: S. cerevisiae rad52 mutant growth inhibition, stronger effect = higher value
# How it was run: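 DNA repair-defective yeast; compound exposure; growth scored against vehicle controls.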
# [2] = NCI Yeast Anticancer Drug Screen. Data for the wt1 strain (AID 149);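 also: 0% = growth of vehicle-treated wt1 cultures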; conditions: S. cerevisiae wt1 strain (SPY 50644) growth inhibition, stronger effect = higher value
# How it was run: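 wt1 strain grown with compound or vehicle; inhibition taken from the growth difference.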
# [3] = NCI Yeast Anticancer Drug Screen. Data for the rad50EPP+ strain (AID 151);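 also: 0% = growth of vehicle-treated control cultures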; conditions: S. cerevisiae rad50 mutant strain, stronger effect = higher value
# How it was run: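 rad50EPP+ yeast treated with test compounds. Readout: growth vs vehicle control.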
# [4] = NCI Yeast Anticancer Drug Screen. Data for the mgt1 strain (AID 153); conditions: S. cerevisiae mgt1 mutant growth inhibition, stronger effect = higher value
# How it was run: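 Growth inhibition relative to vehicle controls was scored for the mgt1 yeast strain after compound exposure.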
# [5] = NCI Yeast Anticancer Drug Screen. Data for the rad50 strain (AID 155);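 also: 0% = growth of vehicle-only cultures of the same strain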; conditions: S. cerevisiae rad50 strain growth inhibition, stronger effect = higher value
# How it was run: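 DNA repair mutant yeast, compound exposure, growth read-out; inhibition is taken relative to vehicle.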
# [6] = NCI Yeast Anticancer Drug Screen. Data for the mec2-1 strain (AID 157); conditions: S. cerevisiae mec2-1 strain, stronger effect = higher value
# How it was run: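 Growth inhibition is read against vehicle-treated controls after compound exposure of the mec2-1 yeast strain, which is defective in DNA damage repair or cell cycle control.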
# [7] = NCI Yeast Anticancer Drug Screen. Data for the rad14 strain (AID 159);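 also: 0% = growth of vehicle-treated control cultures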; conditions: S. cerevisiae rad14 strain growth inhibition, stronger effect = higher value
# How it was run: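 DNA repair-defective yeast, compound-exposed; % growth inhibition derived by comparison with vehicle-treated controls.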
# [8] = NCI Yeast Anticancer Drug Screen. Data for the sgs1 mgt1 strain (AID 161);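 also: 0% = growth of cultures given vehicle only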; conditions: S. cerevisiae sgs1 mgt1 strain, stronger effect = higher value
# How it was run: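 Yeast cells carrying a defined DNA-repair defect were exposed to test compounds. Growth inhibition was measured relative to vehicle-treated controls.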
# [9] = NCI Yeast Anticancer Drug Screen. Data for the CLN2oe strain (AID 163);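 also: 0% = growth of vehicle-only control cultures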; conditions: S. cerevisiae CLN2oe strain, stronger effect = higher value
# How it was run: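 Compound-treated yeast; growth vs vehicle ctrl = % inhibition. Genetically altered strain (cell-cycle control).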
# [10] = NCI Yeast Anticancer Drug Screen. Data for the cln2 rad14 strain (AID 165);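 also: 0% = growth equal to vehicle treated cultures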; conditions: S. cerevisiae cln2 rad14 strain, stronger effect = higher value
# How it was run: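 Growth inhibition, relative to vehicle-treated controls, is the read-out. The test organism is a yeast strain with defined genetic alterations, cln2 rad14.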
# [11] = NCI Yeast Anticancer Drug Screen. Data for the bub3 strain (AID 167); conditions: S. cerevisiae bub3 mutant strain, stronger effect = higher value
# How it was run: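 In this screen, a yeast mutant lacking normal mitotic checkpoint function is challenged with compound. Relative growth versus vehicle gives the inhibition value.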
# [12] = NCI Yeast Anticancer Drug Screen. Data for the wt2 strain (AID 169);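 also: 0% = growth of vehicle-treated yeast cultures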; conditions: S. cerevisiae wt2 strain growth inhibition, stronger effect = higher value
# How it was run: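 Compound exposure of yeast; growth compared with vehicle controls; inhibition reported.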
# [13] = NCI Yeast Anticancer Drug Screen. Data for the mlh1 strain (AID 171);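 also: 0% = growth of vehicle-treated control cultures of the same strain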; conditions: S. cerevisiae mlh1 strain growth inhibition, stronger effect = higher value
# How it was run: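 Compounds are applied to a genetically altered yeast strain, and its growth is compared with that of vehicle-treated cultures to give percent inhibition.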
# [14] = NCI Yeast Anticancer Drug Screen. Data for the sgs1 strain (AID 173);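 also: 0% = growth of vehicle-only control cultures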; conditions: S. cerevisiae sgs1 mutant, stronger effect = higher value
# How it was run: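 Compounds applied to genetically altered yeast; growth compared with vehicle-treated cultures to give % inhibition.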
# [15] = NCI Yeast Anticancer Drug Screen. Data for the mlh1 rad18 strain (AID 175); conditions: S. cerevisiae mlh1 rad18 strain growth inhibition; at 50.0 µM; stronger effect = higher value
# How it was run: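 Cells of a genetically altered yeast strain, deficient in DNA damage repair, were treated with compound. Their growth was then compared with that of vehicle-treated cultures to give inhibition.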
# [16] = NCI Yeast Anticancer Drug Screen. Data for the rad18 strain (AID 177); conditions: S. cerevisiae rad18 mutant growth inhibition, stronger effect = higher value
# How it was run: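 Compounds are applied to a repair-deficient yeast strain, and growth is compared with that of vehicle-treated cultures to give percent inhibition.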
# [17] = at 5.0 µM (retest, dose inferred, filed as 0.5)
# [18] = at 50.0 µM (retest, dose inferred, filed as 5.0)
compound,measurement,setting,value
O=NN(CCCl)C(=O)NCCCl,growth inhibition,[1]; at 1.2 µM,0%
same,growth inhibition,[1]; at 3.7 µM,1%
same,growth inhibition,[1]; at 11.0 µM,6%
same,growth inhibition,[1]; at 33.0 µM,13%
same,growth inhibition,[1]; at 100.0 µM,51%
same,growth inhibition,[2]; at 1.2 µM,-1%
same,growth inhibition,[2]; at 3.7 µM,-2%
same,growth inhibition,[2]; at 11.0 µM,-1%
same,growth inhibition,[2]; at 33.0 µM,0%
same,growth inhibition,[2]; at 100.0 µM,-16%
same,growth inhibition,[3]; at 1.2 µM,-3%
same,growth inhibition,[3]; at 3.7 µM,-1%
same,growth inhibition,[3]; at 11.0 µM,5%
same,growth inhibition,[3]; at 33.0 µM,30%
same,growth inhibition,[3]; at 100.0 µM,76% (active)
same,growth inhibition,[4]; at 1.2 µM,-3%
same,growth inhibition,[4]; at 3.7 µM,-2%
same,growth inhibition,[4]; at 11.0 µM,0%
same,growth inhibition,[4]; at 33.0 µM,2%
same,growth inhibition,[4]; at 100.0 µM,3%
same,growth inhibition,[5]; at 1.2 µM,0%
same,growth inhibition,[5]; at 3.7 µM,0%
same,growth inhibition,[5]; at 11.0 µM,6%
same,growth inhibition,[5]; at 33.0 µM,15%
same,growth inhibition,[5]; at 50.0 µM,35.6%
same,growth inhibition,[5]; at 100.0 µM,53%
same,growth inhibition,[6]; at 1.2 µM,-2%
same,growth inhibition,[6]; at 3.7 µM,0%
same,growth inhibition,[6]; at 11.0 µM,1%
same,growth inhibition,[6]; at 33.0 µM,4%
same,growth inhibition,[6]; at 50.0 µM,-4.3%
same,growth inhibition,[6]; at 100.0 µM,15%
same,growth inhibition,[7]; at 1.2 µM,-2%
same,growth inhibition,[7]; at 3.7 µM,1%
same,growth inhibition,[7]; at 11.0 µM,3%
same,growth inhibition,[7]; at 33.0 µM,3%
same,growth inhibition,[7]; at 100.0 µM,11%
same,growth inhibition,[8]; at 50.0 µM,6.75%
same,growth inhibition,[9]; at 1.2 µM,-10%
same,growth inhibition,[9]; at 3.7 µM,-5%
same,growth inhibition,[9]; at 11.0 µM,-6%
same,growth inhibition,[9]; at 33.0 µM,-5%
same,growth inhibition,[9]; at 100.0 µM,0%
same,growth inhibition,[10]; at 50.0 µM,2.3%
same,growth inhibition,[11]; at 1.2 µM,2%
same,growth inhibition,[11]; at 3.7 µM,-2%
same,growth inhibition,[11]; at 11.0 µM,0%
same,growth inhibition,[11]; at 33.0 µM,-6%
same,growth inhibition,[11]; at 50.0 µM,-10.8%
same,growth inhibition,[11]; at 100.0 µM,3%
same,growth inhibition,[12]; at 1.2 µM,-3%
same,growth inhibition,[12]; at 3.7 µM,-3%
same,growth inhibition,[12]; at 11.0 µM,-3%
same,growth inhibition,[12]; at 33.0 µM,0%
same,growth inhibition,[12]; at 100.0 µM,3%
same,growth inhibition,[13]; at 1.2 µM,-1%
same,growth inhibition,[13]; at 3.7 µM,-2%
same,growth inhibition,[13]; at 11.0 µM,-2%
same,growth inhibition,[13]; at 33.0 µM,1%
same,growth inhibition,[13]; at 100.0 µM,8%
same,growth inhibition,[14]; at 1.2 µM,-2%
same,growth inhibition,[14]; at 3.7 µM,-1%
same,growth inhibition,[14]; at 11.0 µM,1%
same,growth inhibition,[14]; at 33.0 µM,10%
same,growth inhibition,[14]; at 100.0 µM,33%
same,growth inhibition,[15],43%
same,growth inhibition,[16]; at 1.2 µM,4%
same,growth inhibition,[16]; at 3.7 µM,13%
same,growth inhibition,[16]; at 11.0 µM,45%
same,growth inhibition,[16]; at 33.0 µM,85% (active)
same,growth inhibition,[16]; at 100.0 µM,94% (active)
O=C1c2ccccc2C(=O)c2cc(S(=O)(=O)Nc3ccccc3)ccc21,growth inhibition,[1]; at 1.2 µM,0%
same,growth inhibition,[1]; at 3.7 µM,7%
same,growth inhibition,[1]; at 11.0 µM,16%
same,growth inhibition,[1]; at 33.0 µM,26%
same,growth inhibition,[1]; at 100.0 µM,19%
same,growth inhibition,[2]; at 1.2 µM,5%
same,growth inhibition,[2]; at 3.7 µM,9%
same,growth inhibition,[2]; at 11.0 µM,8%
same,growth inhibition,[2]; at 33.0 µM,9%
same,growth inhibition,[2]; at 100.0 µM,4%
same,growth inhibition,[3]; at 1.2 µM,9%
same,growth inhibition,[3]; at 3.7 µM,21%
same,growth inhibition,[3]; at 11.0 µM,34%
same,growth inhibition,[3]; at 33.0 µM,45%
same,growth inhibition,[3]; at 100.0 µM,47%
same,growth inhibition,[5]; at 1.2 µM,1%
same,growth inhibition,[5]; at 3.7 µM,7%
same,growth inhibition,[5]; [17],60%
same,growth inhibition,[5]; at 11.0 µM,11%
same,growth inhibition,[5]; at 33.0 µM,23%
same,growth inhibition,[5]; [18],49%
same,growth inhibition,[5]; at 50.0 µM,96.2% (active)
same,growth inhibition,[5]; at 100.0 µM,22%
same,growth inhibition,[6]; at 1.2 µM,-1%
same,growth inhibition,[6]; at 3.7 µM,5%
same,growth inhibition,[6]; [17],33%
same,growth inhibition,[6]; at 11.0 µM,12%
same,growth inhibition,[6]; at 33.0 µM,21%
same,growth inhibition,[6]; [18],61%
same,growth inhibition,[6]; at 50.0 µM,91.4% (active)
same,growth inhibition,[6]; at 100.0 µM,19%
same,growth inhibition,[7]; at 1.2 µM,-1%
same,growth inhibition,[7]; at 3.7 µM,1%
same,growth inhibition,[7]; at 11.0 µM,7%
same,growth inhibition,[7]; at 33.0 µM,12%
same,growth inhibition,[7]; at 100.0 µM,11%
same,growth inhibition,[8]; [17],51%
same,growth inhibition,[8]; [18],61%
same,growth inhibition,[8]; at 50.0 µM,96.2% (active)
same,growth inhibition,[9]; at 1.2 µM,-6%
same,growth inhibition,[9]; at 3.7 µM,-15%
same,growth inhibition,[9]; at 11.0 µM,5%
same,growth inhibition,[9]; at 33.0 µM,7%
same,growth inhibition,[9]; at 100.0 µM,2%
same,growth inhibition,[10]; [17],22%
same,growth inhibition,[10]; [18],37%
same,growth inhibition,[10]; at 50.0 µM,92.2% (active)
same,growth inhibition,[11]; at 1.2 µM,0%
same,growth inhibition,[11]; at 3.7 µM,4%
same,growth inhibition,[11]; [17],58%
same,growth inhibition,[11]; at 11.0 µM,24%
same,growth inhibition,[11]; at 33.0 µM,33%
same,growth inhibition,[11]; [18],84% (active)
same,growth inhibition,[11]; at 50.0 µM,96.1% (active)
same,growth inhibition,[11]; at 100.0 µM,25%
same,growth inhibition,[12]; at 1.2 µM,3%
same,growth inhibition,[12]; at 3.7 µM,6%
same,growth inhibition,[12]; at 11.0 µM,9%
same,growth inhibition,[12]; at 33.0 µM,14%
same,growth inhibition,[12]; at 100.0 µM,8%
same,growth inhibition,[13]; at 1.2 µM,0%
same,growth inhibition,[13]; at 3.7 µM,2%
same,growth inhibition,[13]; at 11.0 µM,10%
same,growth inhibition,[13]; at 33.0 µM,14%
same,growth inhibition,[13]; at 100.0 µM,12%
same,growth inhibition,[14]; at 1.2 µM,2%
same,growth inhibition,[14]; at 3.7 µM,5%
same,growth inhibition,[14]; at 11.0 µM,18%
same,growth inhibition,[14]; at 33.0 µM,22%
same,growth inhibition,[14]; at 100.0 µM,18%
same,growth inhibition,[16]; at 1.2 µM,0%
same,growth inhibition,[16]; at 3.7 µM,2%
same,growth inhibition,[16]; at 11.0 µM,9%
same,growth inhibition,[16]; at 33.0 µM,19%
same,growth inhibition,[16]; at 100.0 µM,-78%
